Percent Effect data for eleven molecules are collected here from ChEMBL document CHEMBL3988442, “University of Dundee, Small-Polar-MMV Screening Library” (2021).

For some of these results: Results with a measured potency or affinity are listed apart.

Design in all cases: scale not given: direction of the effect not stated beside the values
Test [1] has as its target Protein translocase subunit SecA (Escherichia coli (strain K12)) (UniProt P10408). Description: Assay to Identify E. coli SecA ATPase Inhibitors. The test is classed as functional. The note with it: 30 µM.
For test [2], the target named is T1, Ubiquitin-activating enzyme e1, putative (Leishmania donovani (strain BPK282A1)) (UniProt E9BSI1).
T1 sequence (whole entry): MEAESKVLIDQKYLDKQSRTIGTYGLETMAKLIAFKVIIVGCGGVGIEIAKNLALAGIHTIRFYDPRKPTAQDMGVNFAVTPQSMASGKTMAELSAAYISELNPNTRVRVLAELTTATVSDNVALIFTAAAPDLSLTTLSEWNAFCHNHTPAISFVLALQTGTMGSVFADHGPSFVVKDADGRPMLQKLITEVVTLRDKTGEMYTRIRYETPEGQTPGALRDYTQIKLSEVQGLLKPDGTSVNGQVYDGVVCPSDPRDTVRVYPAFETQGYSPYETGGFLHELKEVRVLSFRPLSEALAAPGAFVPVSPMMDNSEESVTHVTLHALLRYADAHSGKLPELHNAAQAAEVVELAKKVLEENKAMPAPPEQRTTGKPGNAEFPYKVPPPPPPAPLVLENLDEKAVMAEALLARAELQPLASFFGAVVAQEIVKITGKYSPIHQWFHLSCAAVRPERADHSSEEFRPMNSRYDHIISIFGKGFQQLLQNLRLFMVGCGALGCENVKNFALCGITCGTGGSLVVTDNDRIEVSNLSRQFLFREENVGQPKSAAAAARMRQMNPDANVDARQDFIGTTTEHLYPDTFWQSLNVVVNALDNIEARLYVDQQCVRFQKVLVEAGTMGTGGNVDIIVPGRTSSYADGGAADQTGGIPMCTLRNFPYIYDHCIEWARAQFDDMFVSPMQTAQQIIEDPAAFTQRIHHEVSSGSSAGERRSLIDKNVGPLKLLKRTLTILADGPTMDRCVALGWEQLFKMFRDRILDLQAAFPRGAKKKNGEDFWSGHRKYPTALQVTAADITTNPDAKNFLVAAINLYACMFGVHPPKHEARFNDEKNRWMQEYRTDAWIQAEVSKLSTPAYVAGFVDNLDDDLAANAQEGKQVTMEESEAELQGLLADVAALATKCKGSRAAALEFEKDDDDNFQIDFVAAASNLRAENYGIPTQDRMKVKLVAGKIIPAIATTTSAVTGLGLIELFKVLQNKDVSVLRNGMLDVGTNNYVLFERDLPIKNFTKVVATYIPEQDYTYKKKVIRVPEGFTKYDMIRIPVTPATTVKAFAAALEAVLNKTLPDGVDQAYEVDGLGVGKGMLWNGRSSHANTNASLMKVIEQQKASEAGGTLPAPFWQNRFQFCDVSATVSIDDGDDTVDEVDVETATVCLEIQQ
Description: Leishmania donovani Ubiquitin Activating Enzyme (LdE1). The note with it: 30 µM. The test is classed as functional.

Test [3] has as its target AMP-activated protein kinase, AMPK (Homo sapiens) (UniProt P54646+O43741+P54619+Q9UGJ0+Q9Y478+Q13131+Q9UGI9). Briefly: AMP-dependent Kinase enzyme assay. An in vitro enzyme assay that detects ADP turnover that is directly proportional to AMPK activity. This uses naive AMPK that is activated during the assay with MK-8722. The test is classed as functional. To be noted: 30 µM.

Test [4] concerns the target Sialic acid-binding Ig-like lectin 9 (Homo sapiens) (UniProt Q9Y336). Description: Hs-Siglec9 ALPHAscreen SOP 20170721. To be noted: 10 µM. In general terms: Alpha assays give light when donor and acceptor beads are brought close together.
The test system of the next test is Trypanosoma cruzi. Description: Trypanosoma cruzi phosphomannomutase and mannose-1-phosphate guanylyltransferase assay. It counts as functional. The note with it: 10 µM.
In test [5] the target is T2, Arginase-2, mitochondrial (Homo sapiens) (UniProt P78540).
T2 sequence (whole entry): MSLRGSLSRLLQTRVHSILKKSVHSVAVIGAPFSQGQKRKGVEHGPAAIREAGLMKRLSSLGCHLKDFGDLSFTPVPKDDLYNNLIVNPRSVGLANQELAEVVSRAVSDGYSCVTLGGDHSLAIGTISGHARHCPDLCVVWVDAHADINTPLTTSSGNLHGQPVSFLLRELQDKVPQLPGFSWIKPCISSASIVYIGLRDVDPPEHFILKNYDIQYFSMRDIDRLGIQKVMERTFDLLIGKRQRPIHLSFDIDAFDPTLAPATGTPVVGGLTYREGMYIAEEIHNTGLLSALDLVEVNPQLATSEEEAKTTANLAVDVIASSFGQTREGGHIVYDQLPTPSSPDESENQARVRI
Briefly: in vitro enzyme assay to detect the production of urea directly proportional to the activity of Arginase II. Also: in the data most compounds retested in dose-response had high values. The note with it: 33.3 µM. It counts as functional.

Test [6] concerns the target T3, Proteasome subunit beta (Trypanosoma cruzi) (UniProt O96673).
T3 sequence (whole entry): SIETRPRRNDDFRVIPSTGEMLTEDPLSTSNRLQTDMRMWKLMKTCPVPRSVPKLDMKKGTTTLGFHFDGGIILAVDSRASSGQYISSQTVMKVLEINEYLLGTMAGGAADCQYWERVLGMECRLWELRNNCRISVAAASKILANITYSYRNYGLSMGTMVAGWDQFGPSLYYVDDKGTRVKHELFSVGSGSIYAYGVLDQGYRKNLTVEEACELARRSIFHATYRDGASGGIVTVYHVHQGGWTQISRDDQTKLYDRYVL
Description: Trypanosoma cruzi proteasome chymotrypsin-like activity (TcProtChymo) assay. Also: in the data most compounds retested in dose-response had high values. The test is classed as functional. To be noted: 9.37 µM.

The next test is filed under the species Homo sapiens. Description: To identify inhibition of the IFN signalling (Jak-Stat) pathway via expression of an eGFP reporter gene under the control of an IFN-stimulated response element (ISRE) containing MxA promoter. To be noted: 30 µM. It counts as functional.
The target of test [7] is T4, Tyrosyl-tRNA synthetase, putative (Trypanosoma cruzi (strain CL Brener)) (UniProt Q4DSP6).
T4 sequence (whole entry): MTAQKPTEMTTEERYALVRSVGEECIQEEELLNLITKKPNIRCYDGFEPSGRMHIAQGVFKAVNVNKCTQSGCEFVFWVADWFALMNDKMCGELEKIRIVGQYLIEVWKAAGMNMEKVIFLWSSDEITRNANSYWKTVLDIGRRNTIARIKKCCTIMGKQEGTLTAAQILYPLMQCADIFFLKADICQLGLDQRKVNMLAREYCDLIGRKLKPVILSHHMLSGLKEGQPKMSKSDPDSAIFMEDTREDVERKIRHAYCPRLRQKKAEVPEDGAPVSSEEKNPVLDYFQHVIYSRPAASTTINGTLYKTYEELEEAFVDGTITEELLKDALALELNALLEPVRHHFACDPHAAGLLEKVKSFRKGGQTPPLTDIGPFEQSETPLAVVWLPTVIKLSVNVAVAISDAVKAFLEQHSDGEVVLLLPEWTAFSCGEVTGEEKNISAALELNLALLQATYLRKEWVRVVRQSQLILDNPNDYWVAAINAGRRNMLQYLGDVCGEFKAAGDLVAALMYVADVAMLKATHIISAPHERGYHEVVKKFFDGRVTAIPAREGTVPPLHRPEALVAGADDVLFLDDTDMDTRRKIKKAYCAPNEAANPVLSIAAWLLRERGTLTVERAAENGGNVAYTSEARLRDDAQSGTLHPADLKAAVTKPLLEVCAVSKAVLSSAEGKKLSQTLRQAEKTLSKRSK
Briefly: Trypanosoma cruzi tyrosyl tRNA synthetase (TcYRS) _High Tyrosine SOP. Also: in the data most compounds retested in dose-response had high values. The note with it: 30 µM. The test is classed as functional.

Test [8] deals with T4, Tyrosyl-tRNA synthetase, putative (Trypanosoma cruzi (strain CL Brener)). Briefly: Trypanosoma cruzi tyrosyl tRNA synthetase (TcYRS) SOP. It counts as functional. The note with it: 30 µM.
In test [9] the target is Chromo domain-containing protein 1 (Saccharomyces cerevisiae (strain ATCC 204508 / S288c) (Baker's yeast)) (UniProt P32657). Briefly: ScCHD-1 Enzyme Inhibition Assay. Also: in the data most compounds retested in dose-response had high values. The test is classed as functional. The note with it: 30 µM.
Sequence of Chromo domain-containing protein 1 (Saccharomyces cerevisiae (strain ATCC 204508 / S288c) (Baker's yeast)) (P32657 whole entry, the tested form may be a part): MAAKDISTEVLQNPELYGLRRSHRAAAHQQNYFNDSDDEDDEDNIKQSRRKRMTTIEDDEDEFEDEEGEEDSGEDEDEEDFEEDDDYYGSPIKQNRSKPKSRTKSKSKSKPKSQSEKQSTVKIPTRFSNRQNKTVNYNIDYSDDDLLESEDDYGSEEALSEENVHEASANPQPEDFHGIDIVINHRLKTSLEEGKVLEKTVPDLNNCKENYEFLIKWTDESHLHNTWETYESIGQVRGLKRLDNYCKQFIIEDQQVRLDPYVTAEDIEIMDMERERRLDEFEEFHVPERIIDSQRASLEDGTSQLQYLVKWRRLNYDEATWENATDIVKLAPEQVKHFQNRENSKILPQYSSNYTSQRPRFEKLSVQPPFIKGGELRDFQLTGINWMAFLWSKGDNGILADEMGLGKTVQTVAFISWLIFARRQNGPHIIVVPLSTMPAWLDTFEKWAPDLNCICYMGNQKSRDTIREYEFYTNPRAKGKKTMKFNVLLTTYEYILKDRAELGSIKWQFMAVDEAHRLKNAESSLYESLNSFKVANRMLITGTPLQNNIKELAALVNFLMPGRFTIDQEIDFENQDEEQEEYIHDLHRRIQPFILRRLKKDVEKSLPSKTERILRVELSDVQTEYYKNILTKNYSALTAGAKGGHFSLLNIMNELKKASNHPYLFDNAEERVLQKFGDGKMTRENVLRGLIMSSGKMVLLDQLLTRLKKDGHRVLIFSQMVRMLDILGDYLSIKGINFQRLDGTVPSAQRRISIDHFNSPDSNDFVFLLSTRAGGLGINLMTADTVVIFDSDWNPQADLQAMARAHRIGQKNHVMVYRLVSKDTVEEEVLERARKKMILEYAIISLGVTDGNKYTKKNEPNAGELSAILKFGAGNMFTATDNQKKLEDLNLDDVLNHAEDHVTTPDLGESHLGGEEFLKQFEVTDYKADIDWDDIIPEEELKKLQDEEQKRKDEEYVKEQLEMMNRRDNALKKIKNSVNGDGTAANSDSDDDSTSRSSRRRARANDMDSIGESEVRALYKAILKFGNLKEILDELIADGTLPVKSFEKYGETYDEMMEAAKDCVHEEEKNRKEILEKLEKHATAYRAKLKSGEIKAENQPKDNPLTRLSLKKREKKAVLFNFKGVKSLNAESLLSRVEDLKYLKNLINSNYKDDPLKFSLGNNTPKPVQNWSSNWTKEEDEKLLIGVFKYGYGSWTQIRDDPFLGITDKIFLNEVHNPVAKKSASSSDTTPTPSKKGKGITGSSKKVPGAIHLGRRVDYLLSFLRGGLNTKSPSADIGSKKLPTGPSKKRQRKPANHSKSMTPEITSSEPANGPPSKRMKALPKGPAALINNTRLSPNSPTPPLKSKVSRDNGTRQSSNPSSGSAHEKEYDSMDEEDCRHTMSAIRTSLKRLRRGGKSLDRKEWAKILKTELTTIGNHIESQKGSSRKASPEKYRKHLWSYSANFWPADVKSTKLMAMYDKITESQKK

Sequence of Protein translocase subunit SecA (Escherichia coli (strain K12)) (P10408 whole entry): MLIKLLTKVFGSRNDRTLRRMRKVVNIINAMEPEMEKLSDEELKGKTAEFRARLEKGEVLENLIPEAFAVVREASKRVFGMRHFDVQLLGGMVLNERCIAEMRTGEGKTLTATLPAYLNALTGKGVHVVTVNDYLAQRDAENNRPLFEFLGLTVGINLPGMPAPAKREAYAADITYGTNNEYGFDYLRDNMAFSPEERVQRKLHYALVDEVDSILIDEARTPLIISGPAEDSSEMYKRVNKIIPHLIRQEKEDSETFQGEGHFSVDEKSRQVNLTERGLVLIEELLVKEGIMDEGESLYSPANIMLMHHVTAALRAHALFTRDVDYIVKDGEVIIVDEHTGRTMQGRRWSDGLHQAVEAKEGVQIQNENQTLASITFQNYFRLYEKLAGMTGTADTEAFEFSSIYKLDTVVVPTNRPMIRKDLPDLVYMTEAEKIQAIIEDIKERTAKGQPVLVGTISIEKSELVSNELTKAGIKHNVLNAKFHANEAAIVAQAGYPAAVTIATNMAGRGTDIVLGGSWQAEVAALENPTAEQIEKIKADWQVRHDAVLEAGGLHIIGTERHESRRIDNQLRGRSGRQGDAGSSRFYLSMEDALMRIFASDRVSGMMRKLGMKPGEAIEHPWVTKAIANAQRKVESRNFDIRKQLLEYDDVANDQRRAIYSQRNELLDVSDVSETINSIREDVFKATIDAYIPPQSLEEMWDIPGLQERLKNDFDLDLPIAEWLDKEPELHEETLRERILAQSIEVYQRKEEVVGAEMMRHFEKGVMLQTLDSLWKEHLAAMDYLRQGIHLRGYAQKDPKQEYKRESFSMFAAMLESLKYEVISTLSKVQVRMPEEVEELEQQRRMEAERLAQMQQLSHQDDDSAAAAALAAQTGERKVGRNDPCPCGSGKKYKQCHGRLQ
Sequence of Sialic acid-binding Ig-like lectin 9 (Homo sapiens) (Q9Y336 whole entry): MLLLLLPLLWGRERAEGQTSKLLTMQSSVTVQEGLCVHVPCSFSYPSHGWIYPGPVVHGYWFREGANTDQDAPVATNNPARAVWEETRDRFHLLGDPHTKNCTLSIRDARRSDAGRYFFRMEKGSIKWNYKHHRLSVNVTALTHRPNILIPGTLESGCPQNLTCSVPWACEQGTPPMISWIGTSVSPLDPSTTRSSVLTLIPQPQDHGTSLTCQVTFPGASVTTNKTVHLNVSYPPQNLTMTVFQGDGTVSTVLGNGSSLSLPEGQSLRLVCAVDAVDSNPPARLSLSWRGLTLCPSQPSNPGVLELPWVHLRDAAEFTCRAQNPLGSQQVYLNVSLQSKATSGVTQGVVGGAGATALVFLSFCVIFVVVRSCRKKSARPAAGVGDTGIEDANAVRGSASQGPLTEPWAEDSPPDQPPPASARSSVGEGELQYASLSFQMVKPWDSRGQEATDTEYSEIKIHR

For `Cc1cccnc1CN1CCC(c2nnc(Cn3cccn3)n2C)CC1`, the Percent Effect in [1] was -4.04%; in test [2], 1.39%; in [3] it was 0.385%; in test [4] it was -7.79%; with Trypanosoma cruzi, -3.98%; in test [5], 2.21%. Also, the Percent Effect in [6] is 8.95%; in the test filed under Homo sapiens it was -6.28%; in [7], 3.16%; in test [8], 10.3%; in test [9] it was -2.58%.
Consider `Cc1cccc(C(=O)Nc2ccc(OC3CCN(C)CC3)cc2)c1`, for which the Percent Effect is -3.56% in test [1]; 7.79% in test [2]; 6.98% in test [3]; 12% in [4]; 7.57% in the test on Trypanosoma cruzi; 22.1% in test [5]. The Percent Effect in [6] was 7.82%; in the test filed under Homo sapiens, -1.95%; in test [7] it was 5.38%; in [8], 13.6%; in test [9], -8.12%.
Take `Cc1csc(CCCNC(=O)[C@H]2CNC[C@@H](C(=O)N3CCCC3)C2)n1`: the Percent Effect was -4.06% in test [1]; 8.22% in test [2]; 0.0773% in test [3]; 8.38% in test [4]; -1.39% in the test on Trypanosoma cruzi; 0.399% in test [5]. Moreover, the Percent Effect in test [6] was 15.8%; in the test listed under Homo sapiens, -8.49%; in test [7], 10.4%; in [8] it was 11.1%; in test [9], -1.73%.
Consider `COCCCN1CCCN(C(C)C(=O)Nc2cccc(I)c2)CC1` (stereo unspecified), for which the Percent Effect was -5.27% in test [1]; -5.41% in test [2]; 1.61% in test [3]; 1.25% in test [4]; -7.42% with Trypanosoma cruzi; -5% in [5]. For the same molecule, the Percent Effect is 15.1% in [6]; -8.39% in the test listed under Homo sapiens; 1.98% in [7]; -3.66% in test [8]; -0.402% in test [9].
In the case of `O=C1NCCCCC1Sc1nnc(C2CC2)n1C1CC1` (stereo unspecified), the Percent Effect in [1] is 1.19%; in test [2] it was 11%; in test [3] it was -3.07%; in test [4] it was -9.6%; with Trypanosoma cruzi, 3.72%; in [5], 8.64%. In addition, the Percent Effect is 18.5% in test [6]; 23.5% in the test filed under Homo sapiens; 5.38% in test [7]; 15% in test [8]; -13.5% in test [9].
As to `CCNc1cc2c(nn1)CCN(C(=O)c1ccnc(N(C)C)c1)C2`, the Percent Effect is -2.5% in test [1]; 5.26% in [2]; -29.5% in test [3]; 4.93% in [4]; 9.21% in the test with Trypanosoma cruzi; 4.98% in test [5]. Further, the Percent Effect is 5.01% in test [6]; -24.9% in the test filed under Homo sapiens; 4.41% in test [7]; 4.88% in [8]; -5.51% in test [9].
Regarding `CS(=O)(=O)NC[C@H]1OC[C@@H]2CCN(Cc3ccc(F)cc3)C[C@@H]21`, the Percent Effect in test [1] was 0.854%; in test [2] it was 13.3%; in [3], 2.13%; in test [4], -0.611%; in the test with Trypanosoma cruzi, -1.74%; in test [5], -27.8%. The Percent Effect in [6] was 7.35%; in the test filed under Homo sapiens, 13.4%; in test [7], 3.12%; in [8], 15%; in test [9], -6.75%.
`CC(C)C(=O)NCCNc1nccc(-c2cc(C(=O)O)ccn2)n1`: the Percent Effect is -4.2% in [1]; 19.2% in [2]; -3.6% in test [3]; 15% in [4]; 2.74% in the test with Trypanosoma cruzi; 6.82% in [5]. In addition, the Percent Effect was 13.1% in [6]; 2.74% in the test filed under Homo sapiens; 9.68% in [7]; 20% in test [8]; -5.35% in test [9].
Turning to `CN(Cc1ccco1)C[C@H]1OC[C@@H]2CCN(Cc3cccs3)C[C@@H]21`, the Percent Effect was 1.17% in test [1]; -2.67% in [2]; 4.12% in test [3]; 7.42% in test [4]; -3.28% with Trypanosoma cruzi; -50.7% in test [5]. In addition, the Percent Effect is -3.59% in test [6]; -15.4% in the test listed under Homo sapiens; -1.04% in test [7]; -37.5% in test [8]; -2.22% in test [9].
Regarding `COc1c(C(=O)NCc2cccnc2)nnn1Cc1ccc(C)cc1`, the Percent Effect was -1.69% in [1]; 1.33% in test [2]; 1.61% in [3]; 3.68% in [4]; -4.13% in the test with Trypanosoma cruzi; 1.23% in [5]. Moreover, the Percent Effect in test [6] worked out at 4.25%; in the test listed under Homo sapiens, 5.48%; in test [7], 1.06%; in test [8], 2.56%; in test [9], 0.167%.
Regarding `O=S(=O)(c1cccs1)N1CCCn2nnc(CN3CCCCC3)c2C1`, the Percent Effect in test [1] is -2.04%; in test [2], 2.67%; in [3], -7.89%; in test [4] it was 2%; in the test with Trypanosoma cruzi it was 2.7%; in [5], -43.5%. The Percent Effect in test [6] is -0.513%; in the test listed under Homo sapiens, -33.6%; in test [7] it was -1.04%; in [8], 2.5%; in [9] it was -4.44%.
